According to PubChem BioAssay (NCI):
About 79,000 compounds went through this panel and 15% of them were active in at least one assay; those are over-represented in the sample as a whole. The source made the active and inactive calls. Cut-off read from the data, not from the text of the source: active = growth inhibition above about 70%; inactive = the rest.

Columns and labels:
[1] = NCI Yeast Anticancer Drug Screen. Data for the mec2-1 strain (AID 157); conditions: S. cerevisiae mec2-1 strain, active compounds read high
Summary of the method: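 Vehicle-treated cultures served as reference for growth inhibition of compound-exposed mec2-1 yeast.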

[2] = NCI Yeast Anticancer Drug Screen. Data for the rad14 strain (AID 159);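 note: 0% = growth of vehicle-treated control cultures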; conditions: S. cerevisiae rad14 strain growth inhibition, active compounds read high
Summary of the method: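 Here, inhibition of yeast growth was measured after compound exposure, using a strain with a genetic defect in DNA damage repair and vehicle-treated cultures as the reference.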

[3] = NCI Yeast Anticancer Drug Screen. Data for the sgs1 mgt1 strain (AID 161);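 note: 0% = growth of cultures given vehicle only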; conditions: S. cerevisiae sgs1 mgt1 strain, active compounds read high
Summary of the method: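 Inhibition of yeast growth, normalised to vehicle-treated controls, is reported for a strain bearing genetic alterations in DNA damage repair.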

[4] = NCI Yeast Anticancer Drug Screen. Data for the CLN2oe strain (AID 163);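 note: 0% = growth of vehicle-only control cultures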; conditions: S. cerevisiae CLN2oe strain, active compounds read high
Summary of the method: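 Inhibition relative to vehicle-treated yeast is reported. Cells: strain with genetic alteration in cell-cycle control, grown with compound.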

[5] = NCI Yeast Anticancer Drug Screen. Data for the cln2 rad14 strain (AID 165);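 note: 0% = growth equal to vehicle treated cultures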; conditions: S. cerevisiae cln2 rad14 strain, active compounds read high
Summary of the method: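 Each compound was tested on cln2 rad14 yeast. Inhibition of growth was calculated against vehicle-exposed controls.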

[6] = NCI Yeast Anticancer Drug Screen. Data for the bub3 strain (AID 167); conditions: S. cerevisiae bub3 mutant strain, active compounds read high
Summary of the method: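 Whole-cell yeast assay. The mutant strain was incubated with compounds, and growth inhibition was determined by comparison with vehicle-treated cells.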

[7] = NCI Yeast Anticancer Drug Screen. Data for the wt2 strain (AID 169);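 note: 0% = growth of vehicle-treated yeast cultures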; conditions: S. cerevisiae wt2 strain growth inhibition, active compounds read high
Summary of the method: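 Inhibition of yeast growth was determined after compound treatment, normalised to controls receiving only vehicle.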

[8] = NCI Yeast Anticancer Drug Screen. Data for the mlh1 strain (AID 171);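 note: 0% = growth of vehicle-treated control cultures of the same strain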; conditions: S. cerevisiae mlh1 strain growth inhibition, active compounds read high
Summary of the method: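 Vehicle-normalised growth inhibition of a repair- or checkpoint-altered yeast strain following compound treatment.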

[9] = NCI Yeast Anticancer Drug Screen. Data for the sgs1 strain (AID 173);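 note: 0% = growth of vehicle-only control cultures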; conditions: S. cerevisiae sgs1 mutant, active compounds read high
Summary of the method: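 Screen format: yeast with repair or checkpoint alterations, compound exposure, growth read relative to vehicle.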

[10] = NCI Yeast Anticancer Drug Screen. Data for the mlh1 rad18 strain (AID 175); conditions: S. cerevisiae mlh1 rad18 strain growth inhibition, active compounds read high
Summary of the method: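 Vehicle-treated cultures served as the reference for growth inhibition in a yeast strain carrying DNA damage repair alterations exposed to each compound.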

[11] = NCI Yeast Anticancer Drug Screen. Data for the rad52 strain (AID 147);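 note: 0% = growth of vehicle-treated control cultures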; conditions: S. cerevisiae rad52 mutant growth inhibition, active compounds read high
Summary of the method: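 Vehicle-treated cultures served as the reference for growth inhibition of compound-exposed yeast bearing a DNA repair mutation.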

[12] = NCI Yeast Anticancer Drug Screen. Data for the wt1 strain (AID 149);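 note: 0% = growth of vehicle-treated wt1 cultures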; conditions: S. cerevisiae wt1 strain (SPY 50644) growth inhibition, active compounds read high
Summary of the method: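 Measured: growth of wt1 yeast under compound versus vehicle treatment, reported as inhibition.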

[13] = NCI Yeast Anticancer Drug Screen. Data for the rad50EPP+ strain (AID 151);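 note: 0% = growth of vehicle-treated control cultures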; conditions: S. cerevisiae rad50 mutant strain, active compounds read high
Summary of the method: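 In this screen, rad50EPP+ yeast were exposed to compounds. Growth inhibition was scored against vehicle-treated controls.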

[14] = NCI Yeast Anticancer Drug Screen. Data for the mgt1 strain (AID 153); conditions: S. cerevisiae mgt1 mutant growth inhibition, active compounds read high
Summary of the method: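 mgt1 strain exposed; growth vs vehicle control recorded as inhibition.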

[15] = NCI Yeast Anticancer Drug Screen. Data for the rad50 strain (AID 155);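 note: 0% = growth of vehicle-only cultures of the same strain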; conditions: S. cerevisiae rad50 strain growth inhibition, active compounds read high
Summary of the method: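 Growth of the mutant yeast was measured after compound exposure and referenced to vehicle-treated cultures.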

[16] = NCI Yeast Anticancer Drug Screen. Data for the rad18 strain (AID 177); conditions: S. cerevisiae rad18 mutant growth inhibition, active compounds read high
Summary of the method: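 Test articles were incubated with altered yeast defective in DNA damage repair. Results are given as inhibition of growth versus vehicle.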

[17] = at 5.0 µM (retest, dose inferred, filed as 0.5)
[18] = at 50.0 µM (retest, dose inferred, filed as 5.0)

Measured: growth inhibition

CCC/C(Cl)=N\OC(=O)Nc1cccc(C(F)(F)F)c1
inactive: [1]; [17] 16% | [1]; at 11.0 µM 19% | [1]; at 33.0 µM 20% | [1]; at 100.0 µM 23% | [2]; at 1.2 µM 12% | [2]; at 3.7 µM 14% | [2]; at 11.0 µM 16% | [2]; at 33.0 µM 23% | [2]; at 100.0 µM 20% | [3]; [17] 6% | [4]; at 1.2 µM 15% | [4]; at 3.7 µM 5% | [4]; at 11.0 µM 4% | [4]; at 33.0 µM 6% | [4]; at 100.0 µM 18% | [5]; [17] 56% | [6]; at 1.2 µM 34% | [6]; at 3.7 µM 44% | [6]; [17] 9% | [6]; at 11.0 µM 51% | [6]; at 33.0 µM 47% | [6]; at 100.0 µM 46% | [7]; at 1.2 µM 21% | [7]; at 3.7 µM 38% | [7]; at 11.0 µM 61% | [8]; at 1.2 µM 3% | [8]; at 3.7 µM 7% | [8]; at 11.0 µM 16% | [8]; at 33.0 µM 18% | [8]; at 100.0 µM 17% | [9]; at 1.2 µM 50% | [9]; at 3.7 µM 62% | [10]; [17] -10%
active: [1]; [18] 98% | [1]; at 50.0 µM 91.8% | [3]; [18] 99% | [3]; at 50.0 µM 85.8% | [5]; [18] 98% | [5]; at 50.0 µM 89.7% | [6]; [18] 98% | [6]; at 50.0 µM 87.7% | [7]; at 33.0 µM 83% | [7]; at 100.0 µM 77% | [9]; at 11.0 µM 81% | [9]; at 33.0 µM 90% | [9]; at 100.0 µM 88% | [10]; [18] 99% | [10]; at 50.0 µM 83.7%

CCOC(=O)C(NC(=O)c1ccccc1)(N1CCN(c2cc3c(cc2F)c(=O)c(C(=O)O)cn3C2CC2)CC1)C(F)(F)F (centres undefined)
inactive: [11]; at 1.2 µM -1% | [11]; at 3.7 µM 2% | [11]; at 11.0 µM 11% | [11]; at 33.0 µM 35% | [12]; at 1.2 µM -2% | [12]; at 3.7 µM -1% | [12]; at 11.0 µM -1% | [12]; at 33.0 µM 0% | [12]; at 100.0 µM 2% | [13]; at 1.2 µM -1% | [13]; at 3.7 µM 0% | [13]; at 11.0 µM 1% | [13]; at 33.0 µM 2% | [13]; at 100.0 µM 14% | [14]; at 1.2 µM 1% | [14]; at 3.7 µM 1% | [14]; at 11.0 µM 0% | [14]; at 33.0 µM 1% | [14]; at 100.0 µM 2% | [15]; at 1.2 µM 0% | [15]; at 3.7 µM 5% | [15]; [17] -7% | [15]; at 11.0 µM 14% | [15]; at 33.0 µM 47% | [1]; at 1.2 µM -1% | [1]; at 3.7 µM -2% | [1]; [17] -6% | [1]; at 11.0 µM 0% | [1]; at 33.0 µM 2% | [1]; [18] -27% | [1]; at 50.0 µM 3.05% | [1]; at 100.0 µM 3% | [2]; at 1.2 µM 0% | [2]; at 3.7 µM 2% | [2]; at 11.0 µM 4% | [2]; at 33.0 µM 3% | [2]; at 100.0 µM 2% | [3]; [17] -6% | [3]; [18] -15% | [3]; at 50.0 µM -4.1% | [4]; at 1.2 µM -1% | [4]; at 3.7 µM 3% | [4]; at 11.0 µM 2% | [4]; at 33.0 µM 6% | [4]; at 100.0 µM 9% | [5]; [17] 41% | [5]; [18] -13% | [5]; at 50.0 µM 18.5% | [6]; at 1.2 µM -1% | [6]; at 3.7 µM 2% | [6]; [17] -15% | [6]; at 11.0 µM 3% | [6]; at 33.0 µM -39% | [6]; [18] 3% | [6]; at 50.0 µM -16.1% | [6]; at 100.0 µM 3% | [7]; at 1.2 µM -1% | [7]; at 3.7 µM -2% | [7]; at 11.0 µM -2% | [7]; at 33.0 µM -2% | [7]; at 100.0 µM 1% | [8]; at 1.2 µM -1% | [8]; at 3.7 µM -1% | [8]; at 11.0 µM 0% | [8]; at 33.0 µM 0% | [8]; at 100.0 µM 1% | [9]; at 1.2 µM -1% | [9]; at 3.7 µM 0% | [9]; at 11.0 µM 3% | [9]; at 33.0 µM 3% | [9]; at 100.0 µM 2% | [10]; [17] -21% | [10]; [18] 12% | [10]; at 50.0 µM -1.95% | [16]; at 1.2 µM -3% | [16]; at 3.7 µM -1% | [16]; at 11.0 µM 0% | [16]; at 33.0 µM 2% | [16]; at 100.0 µM 6%
active: [11]; at 100.0 µM 75% | [15]; [18] 76% | [15]; at 50.0 µM 74.6% | [15]; at 100.0 µM 79%

CN(C)C[C@H]1CC[C@@H](CN(C)C)C1=O
active: [13]; at 100.0 µM 84% | [15]; at 100.0 µM 78% | [1]; [18] 83% | [7]; at 100.0 µM 99% | [9]; at 100.0 µM 81% | [10]; at 50.0 µM 75% | [16]; at 100.0 µM 87%
inactive: [11]; at 1.2 µM 17% | [11]; at 3.7 µM 24% | [11]; at 11.0 µM 27% | [11]; at 33.0 µM 39% | [11]; at 100.0 µM 66% | [12]; at 1.2 µM 24% | [12]; at 3.7 µM 25% | [12]; at 11.0 µM 25% | [12]; at 33.0 µM 14% | [12]; at 100.0 µM 47% | [13]; at 1.2 µM 16% | [13]; at 3.7 µM 12% | [13]; at 11.0 µM 27% | [13]; at 33.0 µM 50% | [14]; at 1.2 µM 16% | [14]; at 3.7 µM 20% | [14]; at 11.0 µM 25% | [14]; at 33.0 µM 30% | [14]; at 100.0 µM 43% | [15]; at 1.2 µM 11% | [15]; at 3.7 µM 31% | [15]; [17] 5% | [15]; at 11.0 µM 22% | [15]; at 33.0 µM 37% | [15]; [18] 36% | [15]; at 50.0 µM 70% | [1]; at 1.2 µM 13% | [1]; at 3.7 µM 20% | [1]; [17] 9% | [1]; at 11.0 µM 16% | [1]; at 33.0 µM 28% | [1]; at 50.0 µM 57.3% | [1]; at 100.0 µM 49% | [2]; at 1.2 µM 16% | [2]; at 3.7 µM 20% | [2]; at 11.0 µM 21% | [2]; at 33.0 µM 30% | [2]; at 100.0 µM 52% | [3]; [17] 1% | [3]; [18] 18% | [3]; at 50.0 µM 38.4% | [4]; at 1.2 µM -4% | [4]; at 3.7 µM 0% | [4]; at 11.0 µM 9% | [4]; at 33.0 µM 29% | [4]; at 100.0 µM 64% | [5]; [17] 20% | [5]; [18] 14% | [5]; at 50.0 µM 23.9% | [6]; at 1.2 µM 17% | [6]; at 3.7 µM 12% | [6]; [17] 9% | [6]; at 11.0 µM 19% | [6]; at 33.0 µM 29% | [6]; [18] 47% | [6]; at 50.0 µM 34.5% | [6]; at 100.0 µM 63% | [7]; at 1.2 µM -46% | [7]; at 3.7 µM -45% | [7]; at 11.0 µM -40% | [7]; at 33.0 µM 7% | [8]; at 1.2 µM 18% | [8]; at 3.7 µM 32% | [8]; at 11.0 µM 24% | [8]; at 33.0 µM 36% | [8]; at 100.0 µM 29% | [9]; at 1.2 µM 15% | [9]; at 3.7 µM 26% | [9]; at 11.0 µM 30% | [9]; at 33.0 µM 44% | [10]; [17] 7% | [10]; [18] 54% | [16]; at 1.2 µM 21% | [16]; at 3.7 µM 21% | [16]; at 11.0 µM 22% | [16]; at 33.0 µM 36%
